Data taken from PubChem BioAssay (NCATS).
Results filed as inconclusive are left out. Where a call stands in place of a potency, no number is given. Active and inactive are the calls of the source. Calls come from the whole dose curve; as a rule, active = well fitted curve in the direction sought with a large enough effect; inconclusive = small, poorly fitted or top-dose-only effect, or another doubt; inactive = no such curve, though single readings can be large; an effect the other way counts as inactive or inconclusive.

Columns and labels:
[1] = target: Aldehyde dehydrogenase, mitochondrial (Homo sapiens) (UniProt P05091); assay: qHTS for Inhibitors of the Aldehyde Dehydrogenase Family (ALDH2) Primary screen (AID 2061308); note: nearly all actives have a fitted effect of over 55% in size
[2] = target: Retinaldehyde dehydrogenase 3 (Homo sapiens) (UniProt P47895); assay: qHTS for Inhibitors of the Aldehyde Dehydrogenase Family (ALDH1A3) Primary screen (AID 2061315)

Row | Compound | Potency [1] | Potency [2]
1 | O=C1CCCC2=C1C(c1cccc(Oc3ccccc3)c1)N=C(Nc1nc3ccccc3o1)N2 (stereo not given) | inactive | inactive
2 | Cc1cc(C)nc(NC(=S)N2CCN(c3cc(Cl)cc(C(F)(F)F)c3)CC2)c1 | inactive | inactive
3 | CNc1oc(-c2ccc(-c3ccccc3)cc2)nc1C#N | inactive | inactive
4 | Cc1cc(C)nc(NC(=S)N2CCN(c3nc(C)cnc3C)CC2)c1 | inactive | inactive
5 | O=C(Nc1ccc(F)c(C(F)(F)F)c1)Nc1nnc(-c2ccncc2)o1 | inactive | inactive
6 | O=C(Nc1ccc(-c2cn[nH]c2)cc1)Nc1nnc(-c2ccncc2)s1 | inactive | inactive
7 | CCCc1c(C(C)C)nc(C(C)C)c([C@@H](C)O)c1-c1ccc(F)cc1O | inactive | inactive
8 | COc1ccc(N2C[C@]34C=C[C@H](O3)C(C(=O)O)C4C2=O)cc1 (stereo not given in full) | inactive | inactive
9 | O=C(OCC#CCSc1nnc(-c2cccc3ccccc23)o1)c1ccc(F)cc1 | inactive | inactive
10 | CN(C)C(=O)c1cccc(-c2csc(N3CCC(C(N)=O)CC3)n2)c1 | inactive | inactive
11 | Oc1cc(-c2ccc(N3CCCCC3)nc2)cc2cccnc12 | inactive | inactive
12 | CN(Cc1cccs1)c1ncnc2ccc(-c3ccc4c(c3)OCO4)cc12 | inactive | inactive
13 | O=C(Nc1nc(-c2ccccc2)cs1)c1ccncc1NS(=O)(=O)c1ccc(N2CCCC2=O)cc1 | inactive | inactive
14 | Cc1ccnc(NC(=S)N2CC[C@@H](Nc3cccc(C(F)(F)F)c3)C2)c1 | inactive | inactive
15 | CN(C(=O)Nc1ccc2ccccc2c1)c1nnc(-c2ccncc2)s1 | inactive | inactive
16 | CCC1C(=O)N(C)c2cnc(Nc3ccc(C(=O)NC4CCN(C)CC4)cc3OC)nc2N1C1CCCC1 (stereo not given) | inactive | inactive
17 | CCC/C=C\C=C/CCc1cc(O)c([C@@H]2O[C@H](CO)[C@@H](O)[C@H](O)[C@H]2O)c(O)c1C(=O)OC | inactive | inactive
18 | CC(C)(C)n1nc(Cc2cccc3ccccc23)c2c(N)ncnc21 | inactive | inactive

Row | Compound | Potency [1] | Potency [2]
19 | CCCCc1nnc(-c2cnn(C)c2N)n1CCCn1ccnc1 | inactive | inactive
20 | CN(Cc1ccco1)c1ncnc2ccc(-c3ccccc3Cl)cc12 | inactive | inactive
21 | CCOC(=O)C1CCN(C(=O)C(C)(C)NC(=O)Nc2ccc([N+](=O)[O-])cc2)CC1 | inactive | inactive
22 | Fc1ccc(-c2c(P(=S)(c3ccccc3)c3ccccc3)n3ccccc3[n+]2C/C=C/c2ccccc2)cc1 | inactive | inactive
23 | Cn1cc(C[C@H](C(=O)O)N2C(=O)c3ccc(C(=O)O)cc3C2=O)c2ccccc21 | inactive | inactive
24 | Cc1ccc(S(=O)(=O)Nc2cccc(C(=O)Nc3nc(-c4ccc(Cl)cc4)cs3)c2)cc1 | inactive | inactive
25 | Cc1cc(NC(=O)Nc2nnc(-c3ccncc3)s2)ccc1Cl | inactive | inactive
26 | COCCN1C(=O)c2ccccc2NC1c1ccc(OC)c(COc2c(C)cc(NC(C)=O)cc2C)c1 (stereo not given) | inactive | inactive
27 | CCOc1ccc(CCNC(=O)c2cccs2)cc1OCC | inactive | inactive
28 | Brc1ccccc1-c1nc(NCc2ccc(-c3cccnc3)cc2)c2ccccc2n1 | inactive | inactive
29 | Clc1ccc(CSc2nc3ncc(Br)cc3[nH]2)cc1 | inactive | inactive
30 | COc1cccc(CNc2ccc(S(=O)(=O)Nc3ccc(N4CCNCC4)cc3)cc2)c1O | inactive | inactive
31 | CCc1ccc(S(=O)(=O)Nc2cnccc2C(=O)Nc2nc(-c3ccccc3)cs2)cc1 | inactive | inactive
32 | CNC1CCC(N(Cc2ccc(OC)c(-c3ccc(C#N)cc3)c2)C(=O)c2sc3ccccc3c2Cl)CC1 (stereo not given) | inactive | inactive
33 | Cc1ccc(-c2cc(C(=O)N3CC[S+](=O)([O-])CC3)c3ccccc3n2)cc1C | inactive | inactive
34 | N#CN1CCC(NC(=O)c2cccc(C(F)(F)F)c2)CC1 | inactive | inactive
35 | Cc1ccc(OCCn2c(CCNC(=O)OC(C)(C)C)nc3ccccc32)cc1 | inactive | inactive
